Data taken from the supplement of paper PMC10382584, “Macrocyclization of linear molecules by deep learning to facilitate macrocyclic drug candidates discovery” (Nature Communications, 2023).

compound: Cc1cnc(Nc2ccc(OCCN3CCCC3)cc2)nc1Nc1cccc(S(=O)(=O)NC(C)(C)C)c1 [Fedratinib]; experiment: percent of DMSO control binding (KINOMEscan); higher = weaker binding / less inhibition; extreme values may be limits of the assay; settings: concentration: 100 nM

Chain of UniProt Q99759 (Q99759 whole entry): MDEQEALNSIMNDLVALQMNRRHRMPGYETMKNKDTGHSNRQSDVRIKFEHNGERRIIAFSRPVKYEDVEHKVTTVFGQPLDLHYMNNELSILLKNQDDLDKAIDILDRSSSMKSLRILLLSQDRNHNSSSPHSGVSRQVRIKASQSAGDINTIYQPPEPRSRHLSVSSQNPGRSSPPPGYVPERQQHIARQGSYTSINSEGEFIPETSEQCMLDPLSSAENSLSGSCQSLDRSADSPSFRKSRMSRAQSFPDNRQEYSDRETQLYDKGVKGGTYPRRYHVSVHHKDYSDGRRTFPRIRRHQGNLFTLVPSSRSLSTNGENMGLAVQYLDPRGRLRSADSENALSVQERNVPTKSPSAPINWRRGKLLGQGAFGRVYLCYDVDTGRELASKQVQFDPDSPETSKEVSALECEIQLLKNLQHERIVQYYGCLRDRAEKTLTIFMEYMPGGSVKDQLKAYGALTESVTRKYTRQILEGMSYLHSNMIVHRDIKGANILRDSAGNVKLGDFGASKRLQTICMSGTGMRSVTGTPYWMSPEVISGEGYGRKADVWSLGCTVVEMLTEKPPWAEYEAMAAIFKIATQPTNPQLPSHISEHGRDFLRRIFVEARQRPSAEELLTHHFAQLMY
Chain of UniProt Q99755 (Q99755 whole entry): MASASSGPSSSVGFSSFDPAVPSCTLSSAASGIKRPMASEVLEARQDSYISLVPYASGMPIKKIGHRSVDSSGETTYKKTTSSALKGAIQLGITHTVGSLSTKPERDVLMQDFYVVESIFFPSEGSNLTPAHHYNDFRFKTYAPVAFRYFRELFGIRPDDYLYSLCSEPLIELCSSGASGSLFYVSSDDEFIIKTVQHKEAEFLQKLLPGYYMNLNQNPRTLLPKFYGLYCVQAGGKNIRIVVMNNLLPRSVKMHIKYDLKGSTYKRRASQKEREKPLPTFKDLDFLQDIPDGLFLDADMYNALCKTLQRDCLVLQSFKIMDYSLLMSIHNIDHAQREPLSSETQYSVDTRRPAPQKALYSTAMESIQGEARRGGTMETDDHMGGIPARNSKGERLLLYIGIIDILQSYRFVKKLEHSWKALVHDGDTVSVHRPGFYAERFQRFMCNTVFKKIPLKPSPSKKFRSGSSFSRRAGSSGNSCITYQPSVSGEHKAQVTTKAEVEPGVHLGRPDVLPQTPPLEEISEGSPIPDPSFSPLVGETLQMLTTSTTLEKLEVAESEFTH
Chain of UniProt Q13873 (Q13873 whole entry): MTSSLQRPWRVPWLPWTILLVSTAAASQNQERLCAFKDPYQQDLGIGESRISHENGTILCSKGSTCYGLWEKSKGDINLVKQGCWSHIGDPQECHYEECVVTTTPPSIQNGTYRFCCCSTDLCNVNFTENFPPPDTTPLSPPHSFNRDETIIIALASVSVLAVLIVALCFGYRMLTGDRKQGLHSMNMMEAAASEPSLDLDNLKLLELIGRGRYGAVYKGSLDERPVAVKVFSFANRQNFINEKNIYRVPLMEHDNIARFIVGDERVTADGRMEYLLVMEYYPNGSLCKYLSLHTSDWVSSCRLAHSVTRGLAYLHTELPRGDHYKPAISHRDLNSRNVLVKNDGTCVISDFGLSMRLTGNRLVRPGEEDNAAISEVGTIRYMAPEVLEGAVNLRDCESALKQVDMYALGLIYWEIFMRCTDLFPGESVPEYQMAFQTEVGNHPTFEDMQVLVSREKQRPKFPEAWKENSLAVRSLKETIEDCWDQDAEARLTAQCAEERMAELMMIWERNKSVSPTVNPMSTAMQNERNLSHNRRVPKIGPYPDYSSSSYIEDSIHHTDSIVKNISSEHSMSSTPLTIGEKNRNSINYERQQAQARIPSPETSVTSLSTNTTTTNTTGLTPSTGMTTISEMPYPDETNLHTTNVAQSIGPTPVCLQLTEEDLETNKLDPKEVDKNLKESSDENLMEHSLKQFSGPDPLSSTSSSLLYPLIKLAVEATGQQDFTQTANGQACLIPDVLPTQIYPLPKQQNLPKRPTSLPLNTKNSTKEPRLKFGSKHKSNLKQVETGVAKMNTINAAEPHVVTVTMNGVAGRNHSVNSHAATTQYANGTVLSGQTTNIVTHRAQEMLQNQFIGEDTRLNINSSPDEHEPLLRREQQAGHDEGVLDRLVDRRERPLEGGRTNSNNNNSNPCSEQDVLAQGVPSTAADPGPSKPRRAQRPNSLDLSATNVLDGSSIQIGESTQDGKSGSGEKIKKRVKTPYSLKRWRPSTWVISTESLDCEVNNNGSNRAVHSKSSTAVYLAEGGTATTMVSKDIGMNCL
Chain of UniProt P54646 (P54646 whole entry, looked up): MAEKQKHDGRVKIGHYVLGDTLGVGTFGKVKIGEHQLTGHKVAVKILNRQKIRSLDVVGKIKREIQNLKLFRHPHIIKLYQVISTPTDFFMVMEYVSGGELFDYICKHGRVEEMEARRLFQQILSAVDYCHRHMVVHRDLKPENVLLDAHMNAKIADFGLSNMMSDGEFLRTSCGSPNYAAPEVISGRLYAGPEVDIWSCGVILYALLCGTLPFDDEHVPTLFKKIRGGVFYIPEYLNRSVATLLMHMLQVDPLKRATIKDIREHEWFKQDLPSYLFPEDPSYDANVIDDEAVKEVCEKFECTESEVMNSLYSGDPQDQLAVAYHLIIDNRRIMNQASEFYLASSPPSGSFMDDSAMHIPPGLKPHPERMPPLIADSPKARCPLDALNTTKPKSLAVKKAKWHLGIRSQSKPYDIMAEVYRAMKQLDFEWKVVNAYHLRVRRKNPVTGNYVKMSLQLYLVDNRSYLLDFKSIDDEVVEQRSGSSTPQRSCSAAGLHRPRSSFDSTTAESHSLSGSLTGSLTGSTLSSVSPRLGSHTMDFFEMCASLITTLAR
Chain of UniProt P29597 (P29597 whole entry, looked up): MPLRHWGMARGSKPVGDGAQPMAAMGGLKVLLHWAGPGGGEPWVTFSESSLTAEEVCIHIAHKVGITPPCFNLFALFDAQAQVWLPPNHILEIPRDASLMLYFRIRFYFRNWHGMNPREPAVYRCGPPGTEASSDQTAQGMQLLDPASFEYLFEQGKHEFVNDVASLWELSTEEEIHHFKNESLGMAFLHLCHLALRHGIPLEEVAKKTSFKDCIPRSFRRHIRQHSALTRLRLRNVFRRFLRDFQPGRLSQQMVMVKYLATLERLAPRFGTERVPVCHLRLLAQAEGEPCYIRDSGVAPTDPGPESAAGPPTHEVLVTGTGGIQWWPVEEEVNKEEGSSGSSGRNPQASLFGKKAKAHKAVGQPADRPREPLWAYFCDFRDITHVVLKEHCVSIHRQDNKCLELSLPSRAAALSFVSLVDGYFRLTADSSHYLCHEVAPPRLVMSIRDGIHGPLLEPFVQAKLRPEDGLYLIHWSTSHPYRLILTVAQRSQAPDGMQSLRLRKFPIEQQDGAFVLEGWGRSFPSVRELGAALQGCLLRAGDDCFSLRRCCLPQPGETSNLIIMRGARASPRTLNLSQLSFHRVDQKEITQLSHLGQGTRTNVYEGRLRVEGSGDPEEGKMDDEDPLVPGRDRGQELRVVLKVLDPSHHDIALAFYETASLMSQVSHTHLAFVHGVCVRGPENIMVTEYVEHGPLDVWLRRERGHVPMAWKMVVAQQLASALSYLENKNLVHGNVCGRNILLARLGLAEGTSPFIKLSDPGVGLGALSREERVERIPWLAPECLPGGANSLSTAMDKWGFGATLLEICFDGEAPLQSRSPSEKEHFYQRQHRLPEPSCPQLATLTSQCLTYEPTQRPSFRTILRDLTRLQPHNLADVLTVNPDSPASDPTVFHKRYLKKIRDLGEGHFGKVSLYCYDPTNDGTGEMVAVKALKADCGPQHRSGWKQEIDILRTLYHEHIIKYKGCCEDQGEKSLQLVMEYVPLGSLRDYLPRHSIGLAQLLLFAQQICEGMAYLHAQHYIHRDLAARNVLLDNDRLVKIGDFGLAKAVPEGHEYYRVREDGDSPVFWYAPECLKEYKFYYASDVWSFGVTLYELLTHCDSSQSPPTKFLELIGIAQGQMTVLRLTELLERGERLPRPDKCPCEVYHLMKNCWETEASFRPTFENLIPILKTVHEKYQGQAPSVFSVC
Chain of UniProt P0C264 (P0C264 whole entry): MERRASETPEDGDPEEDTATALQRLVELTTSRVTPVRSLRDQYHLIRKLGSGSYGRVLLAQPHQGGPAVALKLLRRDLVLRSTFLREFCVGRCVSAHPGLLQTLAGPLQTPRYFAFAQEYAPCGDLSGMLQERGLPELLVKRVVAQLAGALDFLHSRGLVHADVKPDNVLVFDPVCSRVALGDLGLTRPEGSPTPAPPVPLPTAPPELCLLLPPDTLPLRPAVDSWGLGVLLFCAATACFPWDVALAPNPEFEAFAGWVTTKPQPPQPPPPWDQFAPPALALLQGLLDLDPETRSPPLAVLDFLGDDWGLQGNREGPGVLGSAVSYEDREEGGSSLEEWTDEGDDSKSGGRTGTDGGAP
Chain of UniProt P50750 (P50750 whole entry): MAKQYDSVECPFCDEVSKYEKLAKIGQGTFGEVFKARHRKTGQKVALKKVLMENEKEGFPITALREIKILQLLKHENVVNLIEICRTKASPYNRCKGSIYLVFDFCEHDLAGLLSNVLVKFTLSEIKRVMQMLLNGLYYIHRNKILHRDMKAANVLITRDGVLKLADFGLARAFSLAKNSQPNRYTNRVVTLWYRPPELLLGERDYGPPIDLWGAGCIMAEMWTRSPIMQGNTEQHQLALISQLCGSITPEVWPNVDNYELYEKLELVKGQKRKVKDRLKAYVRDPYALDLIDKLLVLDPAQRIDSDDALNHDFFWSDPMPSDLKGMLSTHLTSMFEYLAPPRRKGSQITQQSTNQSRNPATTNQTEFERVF

| Target | percent of DMSO control binding [%] |
| --- | --- |
| SgK110 (UniProt P0C264) | 100 |
| PRKD3 (UniProt O94806) | 100 |
| TYK2(JH1domain-catalytic) (UniProt P29597) | 8.8 |
| PIP5K1A (UniProt Q99755) | 17 |
| DDR1 (UniProt Q08345) | 100 |
| SYK (UniProt P43405) | 100 |
| RPS6KA4(Kin.Dom.2-C-terminal) (UniProt O75676) | 39 |
| EGFR(E746-A750del) (UniProt P00533) | 99 |
| ALK(L1196M) (UniProt Q9UM73) | 67 |
| PRKCQ (UniProt Q04759) | 100 |
| INSRR (UniProt P14616) | 100 |
| CDK9 (UniProt P50750) | 97 |
| EGFR(T790M) (UniProt P00533) | 100 |
| AMPK-alpha2 (UniProt P54646) | 100 |
| CDKL5 (UniProt O76039) | 91 |
| BMPR2 (UniProt Q13873) | 68 |
| MET(M1250T) (UniProt P08581) | 94 |
| MAP3K15 (UniProt Q6ZN16) | 61 |
| MUSK (UniProt O15146) | 96 |

| Target | percent of DMSO control binding [%] |
| --- | --- |
| JAK1(JH2domain-pseudokinase) (UniProt P23458) | 80 |
| GCN2(Kin.Dom.2,S808G) | 61 |
| HIPK2 (UniProt Q9H2X6) | 79 |
| ERK3 (UniProt Q16659) | 100 |
| MKNK1 (UniProt Q9BUB5) | 88 |
| PKN1 (UniProt Q16512) | 100 |
| PRKG1 (UniProt Q13976) | 100 |
| ROCK1 (UniProt Q13464) | 40 |
| PKN2 (UniProt Q16513) | 100 |
| CDKL2 (UniProt Q92772) | 100 |
| VRK2 (UniProt Q86Y07) | 63 |
| RAF1 (UniProt P04049) | 85 |
| MAP3K3 (UniProt Q99759) | 78 |
| CTK (UniProt P42679) | 74 |
| WNK1 (UniProt Q9H4A3) | 100 |
| PKNB(M.tuberculosis) | 61 |
| FGFR4 (UniProt P22455) | 100 |
| LATS2 (UniProt Q9NRM7) | 89 |
